# Rows were chosen to be rich in hits. Some 10% of all compounds tested hit in one or more screens of this group.
# PTEN del growth = growth suppressors of cells with PTEN tumor suppressor deletion; HCT116 PTEN-null viability, CellTiter-Glo, 60 h; active compounds read low; viability, % at 10 µM; 140,000 compounds, 1.2% hits;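 active = viability at or below a set limit, 4 SD under the median of all tested compounds, cut at about 3.7% in these data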;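 note: PTEN knockout HCT116 line with beta catenin targeted HCT116 as companion control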
# p97 ATPase inh = human p97 ATPase inhibition | P55072 | recombinant p97 ATPase, Kinase-Glo ATP luminescence, 3 h | inhibition, % at 8 µM | 220,000 compounds, 0.42% hits; in the data active = inhibition above about 15%;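 note: 0% = DMSO vehicle and 100% = wells lacking enzyme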
# Target sequence (P55072 whole entry, looked up): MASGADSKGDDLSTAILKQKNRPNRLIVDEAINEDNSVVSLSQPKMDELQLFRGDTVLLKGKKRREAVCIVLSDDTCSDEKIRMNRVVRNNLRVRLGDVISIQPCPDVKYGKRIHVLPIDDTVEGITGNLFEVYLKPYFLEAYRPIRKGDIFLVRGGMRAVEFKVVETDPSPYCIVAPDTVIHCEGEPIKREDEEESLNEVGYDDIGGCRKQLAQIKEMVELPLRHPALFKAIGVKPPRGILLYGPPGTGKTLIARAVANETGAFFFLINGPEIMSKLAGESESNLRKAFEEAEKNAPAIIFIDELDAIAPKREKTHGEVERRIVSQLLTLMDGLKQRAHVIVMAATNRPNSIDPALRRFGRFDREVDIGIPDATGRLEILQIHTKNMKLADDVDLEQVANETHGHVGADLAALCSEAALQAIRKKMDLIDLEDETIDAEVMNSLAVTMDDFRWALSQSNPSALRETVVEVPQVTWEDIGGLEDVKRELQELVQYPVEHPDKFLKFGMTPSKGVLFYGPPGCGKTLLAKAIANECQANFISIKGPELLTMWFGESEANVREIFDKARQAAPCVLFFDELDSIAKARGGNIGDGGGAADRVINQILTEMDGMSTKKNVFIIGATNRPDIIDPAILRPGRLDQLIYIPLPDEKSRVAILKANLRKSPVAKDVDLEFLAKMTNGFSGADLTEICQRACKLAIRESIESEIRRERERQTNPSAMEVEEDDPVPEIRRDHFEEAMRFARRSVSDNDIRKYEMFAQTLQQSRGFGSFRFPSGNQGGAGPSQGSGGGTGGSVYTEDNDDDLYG
# bCat KO growth = beta-catenin-lacking colon tumor cell growth suppression; viability, % at 10 µM; 140,000 compounds, 1.5% hits; HCT116 beta-catenin knockout viability, CellTiter-Glo, 60 h; active compounds read low;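 active = viability at or under a set limit, the compound median less 4 SD, cut at about 6% in these data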;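 note: 0% = Hyamine 1622 control at 20 µM and 100% = untreated cell control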
# INS promoter inh = TRM-6 insulin promoter activity inhibition; TRM-6 cells (human fetal islet line), insulin promoter-eGFP reporter, imaging; reporter expression induced with tamoxifen; inhibition, % at 2 µM; 130,000 compounds, 0.9% hits;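 active = inhibition above the mean plus 3 SD, with well images judged a real hit on visual review, cut at about 60% in these data, passing the limit was not always enough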
# L major viab = inhibitors of Leishmania major promastigote growth | Leishmania major promastigotes, resazurin fluorescence viability | inhibition, % at 10 µM | 200,000 compounds, 9% hits | AID 1063; in the data active = inhibition above about 50%;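 note: promastigotes grown with compound for 44 hours at 28 °C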
# ROMK mod = modulators of human ROMK potassium channel; P48048; Tet-inducible ROMK, thallium flux fluorescence; actives lie on both sides; AID 1918; B-score at 10 µM; 130,000 compounds, 2% hits;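 active = signal ratio slope over the read window, or its plate-corrected B-score, at least 3 SD from the plate mean, either direction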;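 note: B-score of the F/F0 ratio slope over 7 to 12 s after thallium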
# * marks the source's active call; other numbers are inactive results; i = inactive; . = no result shown.
SMILES,PTEN del growth,p97 ATPase inh,bCat KO growth,INS promoter inh,L major viab,ROMK mod
Cc1[nH]n(-c2ccccc2)c(=O)c1C(C[N+](=O)[O-])c1ccc(F)cc1 (stereo unspecified),17,-3,16,8,60*,-0.98
CS(=O)(=O)c1nc(-c2ccccc2)cc(-c2ccccc2)c1C#N,2.4*,0,1.9*,20,22,.
COCC(=O)N(C)C1(c2nnnn2CCOC(=O)Nc2cccc3ccccc23)CCCC1,90,3,99,14,0,.
S=C(NN=C1C2CC3CC(C2)CC1C3)Nc1ccccc1,70,-1,70,-13,99*,1.4
O=[N+]([O-])c1cc(C(F)(F)F)ccc1Sc1nccn1Cc1ccccc1,85,0,89,-4,-3,0.33
CCC(=O)NC(c1cccs1)c1ccc2cccnc2c1O (stereo unspecified),.,4,.,.,100*,.
O=C(c1ccco1)N1CCN(c2ccc(F)cc2)CC1,.,-5,.,-33,-4,-0.38
COc1cc(NC(=O)COc2ccc(-n3ccnc3)cc2)cc(OC)c1,.,3,.,.,15,-1.7
COc1ccc(CNC(=S)Nc2ccc3nc(N4CCN(C)CC4)cc(C)c3c2)cc1,.,-6,.,.,19,0.73
CCc1ccc2[nH]c(=O)c(CN(CCCN3CCOCC3)C(=O)Nc3ccccc3)cc2c1,56,2,61,.,21,-1
O=Cc1cn(-c2ccccc2)nc1-c1ccncc1,.,-1,.,.,14,1.2
Cc1cccc2sc(NNC(=O)c3cc(-c4cccs4)nc4ccccc34)nc12,6,7,2.3*,-15,-8,-1.2
COCCCNC(=O)/C=C/c1c(Cl)cccc1Cl,94,5,99,32,46,0.18
Cc1cc(NC(=O)c2cccs2)n(-c2nc3ccccc3[nH]2)n1,.,1,.,.,4,0.72
CCOc1ccc(-n2c(SCC(=O)Nc3cc(OC)c([N+](=O)[O-])cc3C)nc3ccccc32)cc1,84,11,85,32,98*,.
COCCn1c(SCc2ccc(OC)c(F)c2)nc2ccccc2c1=O,.,-10,.,.,100*,-0.56
O=c1c2ccccc2c(C=NC2CCN(Cc3ccccc3)CC2)c(O)n1Cc1ccc2c(c1)OCO2,.,1,.,.,87*,0.64
Cc1ccccc1C(=O)NC1CC2CCC(C1)N2Cc1ccccc1 (stereo unspecified),.,1,.,-22,86*,0.19
Cc1ccc(C(=O)NS(=O)(=O)c2ccccc2)cc1,.,5,.,.,-9,0.13
Cc1ccc(S(=O)(=O)/C(=C/Cl)NC(=O)c2ccccc2)cc1,9,5,6.0*,38,99*,-0.0036
CCOCCCNC(=S)N1CCN(Cc2ccc3c(c2)OCO3)CC1,.,6,.,.,74*,0.41
COc1ccc(NC(=S)N(CCCN2CCCC2)Cc2ccco2)cc1,.,2,.,.,14,-2.3
N#CC1=C(N)N2C(=C(C#N)C1c1cccc(Br)c1)Nc1ccccc12 (stereo unspecified),2.0*,2,3.2*,.,7,.
Cc1ccc(Cl)cc1N1CCN(C(=O)Cn2ccc3ccccc3c2=O)CC1,28,0,17,.,-3,-3.6*
CCN(CC)C(=O)C(=O)Nc1ccc(OCc2ccccc2)cc1,.,1,.,29,1,-1
SMILES,PTEN del growth,p97 ATPase inh,bCat KO growth,INS promoter inh,L major viab,ROMK mod
COc1ccc(CNc2nc3nc(-c4ccccc4)cc(=O)n3[nH]2)cc1OC,96,5,96,44,-8,0.2
COC(=O)c1c(NC(=O)CSc2nnc(C)c(=O)[nH]2)sc(C)c1C,.,0,.,25,3,-0.18
CSc1nc(-c2ccccc2)c(C#N)c(=O)n1C,.,5,.,.,-2,-0.35
O=C(Cc1ccc(Br)cc1)Nc1ccc(S(=O)(=O)NCC2CCCO2)cc1 (stereo unspecified),.,7,.,.,-2,.
CSc1nc(-c2ccc(C)cc2)[nH]c1S(=O)(=O)c1ccccc1,62,5,71,36,56*,.
COc1ccc(C2=Nn3c(nnc3C3CCCCC3)SC2)cc1OC,55,-1,60,14,50*,1.9
COc1ccc(C(C#N)N2N=C(c3ccccc3)CC2c2ccccc2)cc1OC (stereo unspecified),73,-1,76,22,100*,.
CCC(C)c1ccc(NC(=S)NC2CCN(Cc3ccccc3)CC2)cc1 (stereo unspecified),1.1*,0,1.9*,.,87*,.
CCc1ccc(-c2csc(NC(=O)c3cccnc3)n2)cc1,51,-5,50,-57,-3,0.13
COC(=O)c1sc(SC)c(S(=O)(=O)C(C)C)c1N/N=C(\C#N)C(=O)c1ccccc1,.,2,.,.,.,.
CCN1CCN(CC(=O)n2c3c(c4ccccc42)CC(C)CC3)CC1 (stereo unspecified),72,-6,65,39,100*,-1
CCN(CC)C(=O)c1ccc2nc(-c3ccccc3)c(-c3ccccc3)nc2c1,88,-2,87,67*,-6,-0.38
CCN1CCC(Nc2ccnc3cc(Cl)ccc23)CC1,.,-2,.,.,.,.
COc1ccc(NC(=O)Cc2ccc(Cl)c(Cl)c2)cn1,.,4,.,17,5,-1
Cc1cc(C)n(CC(=O)N2c3ccccc3Sc3ccccc32)n1,100,2,100,48,61*,1.9
CC(=O)Nc1nc2ccccc2n1CCN1CCOCC1,105,1,94,-3,-10,-0.45
O=C(Nc1ccc(Cl)cc1)N1CCCC(Cn2cccc2)C1 (stereo unspecified),.,3,.,.,.,0.89
O=C(COC(=O)C1(c2ccc(F)cc2)CCCC1)NCc1ccco1,.,0,.,.,-8,-0.07
S=C(Nc1ccccc1Oc1ccccc1)Nc1cccc(Cl)c1Cl,86,1,79,.,14,.
Cc1ccc(S(=O)(=O)NCc2ccc(C(=O)NCCCN3CCC(Cc4ccccc4)CC3)cc2)cc1,.,-3,.,.,96*,-0.64
